# Measured values reported in ChEMBL document CHEMBL4513216, “Probing the Open Global Health Chemical Diversity Library for Multistage-Active Starting Points for Next-Generation Antimalarials” (ACS Infect Dis, 2020).
# About 8,600 (12%) of roughly 69,000 compounds showed an effect of 50% or more. The list comes from a sample in which strong results are over-represented; it also holds similar structures and randomly drawn compounds.
# Test system: Plasmodium berghei
# Assay: Screen against P. berghei liver stage (PbLuc), transformed with Luciferase, at 10uM
# Format: functional, HepG2
# Details: tested at 10 uM
row,Compound,INHIBITION
1,COC(=O)C(NC(=O)c1ccc(C)cc1C)c1cccnc1 (stereo unspecified),42.4%
2,CC(C)N(C(=O)CCc1cccc(F)c1)C1CCOCC1,-6.34%
3,Cc1ncc(C(=O)NCCNC(=O)Cc2cccc(F)c2)s1,-13.5%
4,CS(=O)(=O)N1CCCC(c2nc(-c3ccccc3)c[nH]2)C1 (stereo unspecified),50.4%
5,Cc1cnn(CC2CCCN2C(=O)c2n[nH]c(=O)c3ccccc23)c1 (stereo unspecified),-4.16%
6,CSc1ccc(C(C(=O)O)N2CCOCC2)cc1 (stereo unspecified),41.2%
7,C[C@H]1C[C@H]2CN(C(=O)CCc3ccccc3)CC[C@H]2O1,-19%
8,O=C(c1sccc1C1CC1)N1CCN(c2ncccn2)CC1,49.1%
9,Cc1cc(S(=O)(=O)N2CCC(S(C)(=O)=O)C2)ccc1F (stereo unspecified),6.09%
10,CC(=O)N1[C@@H](C(=O)NCC2CC2)C[C@@H]2CN(Cc3ccco3)C[C@@H]21,11.6%
11,COc1cccc(CC(=O)N2CCc3ncnc(C)c3CC2)c1,61.5%
12,Cc1nc2c(c(NCCc3nc(C)c(Cl)s3)n1)CCNCC2,18.5%
13,Cc1ccc(C)c(CSc2nnc(C(N)Cc3ccccc3)o2)c1 (stereo unspecified),43.8%
14,O=C(Cc1cccnc1)N1CCCC(c2cc(C(F)(F)F)[nH]n2)C1 (stereo unspecified),50.8%
15,C[C@@H]1CN2C[C@H](O)CC2CN1Cc1ccc2nccnc2c1 (stereo partly specified),28.5%
16,CC(Cn1cc(Br)cn1)C(=O)Nc1ccc(Br)cn1 (stereo unspecified),81%
17,O=C(NCC1CC1)[C@@H]1C[C@@H]2CCN(Cc3ccccc3)C[C@H]2O1,0.618%
18,NC(=O)c1cnn2c1NCC(CNCCc1cccs1)C2 (stereo unspecified),21.75%
19,c1ccc(CN2CCc3ncnc(C4CC4)c3CC2)nc1,21.1%

row,Compound,INHIBITION
1,Cc1nc(CN2CCN(c3cncc(Cl)n3)CC2)no1,14.6%
2,CCCSCC(=O)Nc1ncn(CC(=O)NCc2ccccc2)n1,12.2%
3,c1cnc(Nc2cncc(C3CCCN(c4ncccn4)C3)n2)nc1 (stereo unspecified),-0.371%
4,CC(O)c1cccc(OCc2ccon2)c1 (stereo unspecified),74.3%
5,Fc1ccc(CNC2CCN(CCc3ccncc3)CC2)cc1F,21.5%
6,CC1CCN(c2ccc3c(-c4ncc(C(=O)O)s4)noc3c2)CC1,23.1%
7,CNC(=O)[C@H]1C[C@H]2CN(Cc3ccc(C)cc3)C[C@@H]1O2,9.65%
8,CC(C)CCn1c(=O)[nH]c2cn(-c3ccc(F)cc3)c(=O)n21,-15%
9,CN1CCN(C(=O)C2SCCc3sccc32)CC1 (stereo unspecified),39.7%
10,CCCC(=O)NC(C)c1nnc2n1CCC2 (stereo unspecified),3.73%
11,O=C(CC1CC1)N1CCC2(CC1)CN(c1ncc(F)cn1)CCO2,35.7%
12,CC(C)(C)C(=O)NCCCC(=O)NC(C)(C)c1ccc2c(c1)OCO2,27.4%
13,CN1CCCN(c2nc(C3CC3)ns2)CC1,-31.5%
14,Cc1cc(NC(=O)CCN2CCCC2Cn2cncn2)no1 (stereo unspecified),56.3%
15,CC(=O)NCc1ccc(C(=O)N2CCCC2c2cnn(C)c2)o1 (stereo unspecified),-1.88%
16,CC(=O)N1CC2(CCN(Cc3ccc(Cl)cc3)CC2)Cc2ccccc21,61.5%
17,CN(C)c1ccc(C(=O)N2CCN(CC(C)(C)O)CC2)nn1,21.6%
18,CCC[C@H]1CN(Cc2ccc(N(C)C)nc2)C[C@@H]1NC(=O)CO,42.1%
19,Cc1cc(NCCN2CCNC2=O)nc2cc3c(cc12)CCC3,59.5%

row,Compound,INHIBITION
1,CCOCc1cnc2n1CCN(C(=O)Cc1ccco1)C2C (stereo unspecified),10.5%
2,Cc1ccc(-c2noc(CCC(=O)NC(C)Cn3cccn3)n2)cc1 (stereo unspecified),22.6%
3,O=S(=O)(C1CC1)N1C[C@H]2CCC[C@@]2(COCc2ccccn2)C1,43.9%
4,CCc1c(C)sc2c1c(N)nc(=O)n2CCN1CCOCC1,-39.7%
5,CN(Cc1cnn(C)c1)C(=O)Cn1c(CS(C)(=O)=O)nc2ccccc21,-7.11%
6,COc1ccc(Cl)cc1NCc1nc2[nH]c(C)c(C)c(=O)n2n1,16%
7,CCn1cc(C2=CCN(CCCOc3ccccc3)CC2)cn1,9.56%
8,Cc1cccc(CN(Cc2nc3c(cnn3C)c(=O)[nH]2)C2CC2)c1,23.7%
9,O=C(CCc1cccs1)N1CCc2[nH]nc(COc3ccccc3)c2C1,36.7%
10,CC(C)NC(=O)CC1CC2(CCN(CC3CC3)CC2)Oc2ccccc21 (stereo unspecified),-2.35%
11,CCOCC(=O)NC(C)c1cc(C)ccc1C (stereo unspecified),30.5%
12,NC(=O)c1cccc(CNCC=Cc2ccccc2)c1,17.1%
13,Clc1ccccc1C1(c2ccnc(C3CCCC3)n2)CCNCC1,94.4%
14,CC(C)CC(=O)N1CCCC1c1nccnc1Nc1ncccn1 (stereo unspecified),32.3%
15,Cc1nn(C)c(N(C)C)c1CNC1CCc2c(Cl)cccc21 (stereo unspecified),19.915%
16,Cc1ccc(Nc2ncnc3c2CCN(CC2CCOC2)CC3)cc1 (stereo unspecified),29.8%
17,CN(Cc1ccc(N2CCCCC2)cc1)Cc1noc(C(C)(C)C)n1,78.5%
18,CCOc1cc(CN[C@@H]2COC[C@H]2Cc2cc(C)no2)ccc1O,74.9%
